# Reference: PubChem BioAssay (EPA / NIEHS)
# The source made the active and inactive calls. The calls were made as follows: active = hit-call score of the fitted dose curve at least 0.9, where 1 is the maximum; inactive = score below 0.9.
# What was measured:
# Details in all cases: mRNA level, 48 h; actives raise or lower the signal
# [1] = read-out: adenosine kinase (ADK) gene, ADK (gene 132); experiment: LTEA_HepaRG_ADK: Life Technologies and Expression Analysis (LTEA) Assay for adenosine kinase (ADK) gene using HepaRG (AID 2283471)
# Method in brief: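 Read-out is ADK transcript level measured by qRT-PCR and normalised to three housekeeping genes. Cells are human HepaRG, dosed for 48 h at up to 100 uM in 0.5% DMSO. Gain or loss of signal is fitted against DMSO controls.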
# [2] = read-out: Alpha-fetoprotein (AFP) gene, AFP (gene 174); experiment: LTEA_HepaRG_AFP: Life Technologies and Expression Analysis (LTEA) Assay for Alpha-fetoprotein (AFP) gene using HepaRG (AID 2283472)
# Method in brief: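 Measures AFP mRNA change in HepaRG after 48 h chemical exposure (8 half-log concentrations, highest 100 uM, 0.5% DMSO). Fold change relative to DMSO, fitted in both directions.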
# [3] = read-out: BCL2L11 (gene 10018); experiment: LTEA_HepaRG_BCL2L11: Life Technologies and Expression Analysis (LTEA) Assay for Bcl-2 (BCL2L11) gene using HepaRG (AID 2283473)
# Method in brief: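 HepaRG, 48 h exposure, 8-pt half-log series from 100 uM in 0.5% DMSO, duplicates; qRT-PCR (Fluidigm TaqMan) for BCL2L11, housekeeping-normalized; bidirectional curve fit relative to DMSO baseline.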
# [4] = read-out: Apolipoprotein A-V (APOA5) gene, APOA5 (gene 116519); experiment: LTEA_HepaRG_APOA5: Life Technologies and Expression Analysis (LTEA) Assay for Apolipoprotein A-V (APOA5) gene using HepaRG (AID 2283474)
# Method in brief: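 HepaRG, 48 h chemical exposure in serum-free induction medium, 8-pt half-log series (top 100 uM), 0.5% DMSO vehicle, duplicates. Readout: APOA5 mRNA by qRT-PCR, housekeeping-normalized; bidirectional fit vs DMSO baseline.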
# [5] = read-out: Apoptosis regulator Bcl-2 (Homo sapiens) (UniProt P10415); experiment: LTEA_HepaRG_BCL2: Life Technologies and Expression Analysis (LTEA) Assay for Bcl-2 gene using HepaRG (AID 2283475)
# Method in brief: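 Each chemical was tested in duplicate on HepaRG cultures held in serum-free induction medium for 48 h, highest concentration 100 uM with half-log dilutions. Transcript levels came from multiplexed qRT-PCR, normalised to housekeeping genes; activity was scored in either direction relative to DMSO.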
# [6] = read-out: Bcl-2 (BID) gene, BID (gene 637); experiment: LTEA_HepaRG_BID: Life Technologies and Expression Analysis (LTEA) Assay for Bcl-2 (BID) gene using HepaRG (AID 2283476)
# Method in brief: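 Assay used HepaRG hepatic cells treated 48 h in serum-free medium with half-log dilutions from 100 uM. Endpoint: BID mRNA, qRT-PCR, normalized to ACTB/GAPDH/POLR2A.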
# [7] = read-out: Caspase-3 (Homo sapiens) (UniProt P42574); experiment: LTEA_HepaRG_CASP3: Life Technologies and Expression Analysis (LTEA) Assay for cysteine-aspartic acid protease (CASP3) using HepaRG (AID 2283477)
# Method in brief: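 HepaRG, 48 h exposure, 8 conc. (top 100 uM, half-log steps, duplicate), 0.5% DMSO vehicle; qRT-PCR of CASP3 transcript, housekeeping-normalised (ACTB/GAPDH/POLR2A); bidirectional curve fit vs DMSO baseline.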
# [8] = read-out: Cytochrome P450 (CYP24A1), CYP24A1 (gene 1591); experiment: LTEA_HepaRG_CYP24A1: Life Technologies and Expression Analysis (LTEA) Assay for Cytochrome P450 (CYP24A1) using HepaRG (AID 2283478)
# Method in brief: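 qRT-PCR read-out: CYP24A1 transcript levels normalized to three housekeeping genes, bidirectional curve fits against 0.5% DMSO baseline. Human HepaRG cells treated 48 h with chemicals at eight concentrations from 100 uM in half-log steps.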
# [9] = read-out: Cytochrome P450 (CYP1A2), CYP1A2 (gene 1544); experiment: LTEA_HepaRG_CYP1A2: Life Technologies and Expression Analysis (LTEA) Assay for Cytochrome P450 (CYP1A2) using HepaRG (AID 2283479)
# Method in brief: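 HepaRG, 48 h exposure, top 100 uM, half-log 8-pt, 0.5% DMSO vehicle, duplicates. Readout: TaqMan qRT-PCR of CYP1A2 mRNA, housekeeping-normalized (ACTB/GAPDH/POLR2A). Gain/loss fit relative to DMSO baseline.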
# [10] = read-out: cysteine-aspartic acid protease (CASP8), CASP8 (gene 841); experiment: LTEA_HepaRG_CASP8: Life Technologies and Expression Analysis (LTEA) Assay for cysteine-aspartic acid protease (CASP8) using HepaRG (AID 2283480)
# Method in brief: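 Concentration-response in duplicate up to 100 uM (half-log steps, 0.5% DMSO) on differentiated HepaRG cultures for 48 h. Expression change of CASP8 mRNA is determined by TaqMan qRT-PCR with housekeeping-gene normalization.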
# [11] = read-out: Cytochrome P450 (CYP2B6), CYP2B6 (gene 1555); experiment: LTEA_HepaRG_CYP2B6: Life Technologies and Expression Analysis (LTEA) Assay for Cytochrome P450 (CYP2B6) using HepaRG (AID 2283481)
# Method in brief: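 Read-out is CYP2B6 mRNA by TaqMan qRT-PCR, normalized to three housekeeping genes and fitted bidirectionally against 0.5% DMSO baseline. Human HepaRG cells received test chemicals for 48 h, top concentration 100 uM, half-log dilutions.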
# [12] = read-out: CYP2C8 (gene 1558); experiment: LTEA_HepaRG_CYP2C8: Life Technologies and Expression Analysis (LTEA) Assay for CYP2C8 using HepaRG (AID 2283483)
# Method in brief: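 This is a transcriptional endpoint in HepaRG cultures: 48 h exposure, highest concentration 100 uM. CYP2C8 mRNA is quantified by TaqMan qRT-PCR.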
# [13] = read-out: CYP2C9 (gene 1559); experiment: LTEA_HepaRG_CYP2C9: Life Technologies and Expression Analysis (LTEA) Assay for CYP2C9 using HepaRG (AID 2283484)
# Method in brief: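 Eight-point concentration-response (highest 100 uM, half-log dilutions) in HepaRG cells for 48 h; CYP2C9 expression by qRT-PCR normalized to ACTB, GAPDH, POLR2A. Bidirectional fit, DMSO baseline.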
# [14] = read-out: CYP2E1 (gene 1571); experiment: LTEA_HepaRG_CYP2E1: Life Technologies and Expression Analysis (LTEA) Assay for CYP2E1 using HepaRG (AID 2283485)
# Method in brief: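 Assay uses 48 h exposure of HepaRG hepatic cells, eight concentrations to 100 uM. Expression of CYP2E1 is quantified by TaqMan qRT-PCR with ACTB, GAPDH and POLR2A normalization; curves fitted in both directions relative to vehicle.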
# [15] = read-out: CYP4A11 (gene 1579); experiment: LTEA_HepaRG_CYP4A11: Life Technologies and Expression Analysis (LTEA) Assay for CYP4A11 using HepaRG (AID 2283486)
# Method in brief: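 CYP4A11 transcript levels were quantified by TaqMan qRT-PCR after HepaRG human liver cells were treated for 48 hours with test chemicals (top 100 uM, half-log dilutions, 0.5% DMSO). Gain or loss of signal was fitted relative to DMSO.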
# [16] = read-out: Cytochrome P450 3A4 (Homo sapiens) (UniProt P08684); experiment: LTEA_HepaRG_CYP3A4: Life Technologies and Expression Analysis (LTEA) Assay for CYP3A4 using HepaRG (AID 2283487)
# Method in brief: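 HepaRG, 48 h exposure, 8-pt CRC from 100 uM (half-log), 0.5% DMSO, duplicates; serum-free induction medium. Readout: CYP3A4 mRNA, qRT-PCR, ACTB/GAPDH/POLR2A normalization. Bidirectional fit vs DMSO.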
# [17] = read-out: DNA damage-inducible transcript 3 (DDIT3), DDIT3 (gene 1649); experiment: LTEA_HepaRG_DDIT3: Life Technologies and Expression Analysis (LTEA) Assay for DNA damage-inducible transcript 3 (DDIT3) using HepaRG (AID 2283488)
# Method in brief: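 Eight-point concentration-response (100 uM highest, half-log dilutions) in HepaRG, 48 h, duplicate wells. Endpoint: qRT-PCR mRNA, normalized (ACTB, GAPDH, POLR2A), bidirectional fitting with DMSO as baseline.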
# [18] = read-out: Pro-epidermal growth factor (Homo sapiens) (UniProt P01133); experiment: LTEA_HepaRG_EGF: Life Technologies and Expression Analysis (LTEA) Assay for Epidermal growth factor (EGF) using HepaRG (AID 2283489)
# Method in brief: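 qRT-PCR readout of EGF transcript after 48 h chemical exposure of HepaRG cells; eight concentrations from 100 uM down in half-log steps, duplicate wells, 0.5% DMSO vehicle. Bidirectional curve fitting against DMSO baseline.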
# [19] = read-out: Early growth response protein 1 (EGR1) transcription factor, EGR1 (gene 1958); experiment: LTEA_HepaRG_EGR1: Life Technologies and Expression Analysis (LTEA) Assay for Early growth response protein 1 (EGR1) transcription factor using HepaRG (AID 2283490)
# Method in brief: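 EGR1 expression change in human HepaRG after 48 h chemical exposure, assessed by housekeeping-normalized qRT-PCR; concentration-response up to 100 uM, fitted in both directions against DMSO controls.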
# [20] = read-out: Cytochrome P450 2C19 (Homo sapiens) (UniProt P33261); experiment: LTEA_HepaRG_CYP2C19: Life Technologies and Expression Analysis (LTEA) Assay for CYP2C19 using HepaRG (AID 2283482)
# Method in brief: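 HepaRG, 48 h chemical exposure, 8-pt half-log series from 100 uM in 0.5% DMSO, duplicates. Readout: CYP2C19 mRNA by TaqMan qRT-PCR, housekeeping-normalized. Bidirectional fit vs DMSO baseline; phenobarbital 1mM as induction control.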
# Chain of Cytochrome P450 3A4 (Homo sapiens) (P08684 whole entry, looked up): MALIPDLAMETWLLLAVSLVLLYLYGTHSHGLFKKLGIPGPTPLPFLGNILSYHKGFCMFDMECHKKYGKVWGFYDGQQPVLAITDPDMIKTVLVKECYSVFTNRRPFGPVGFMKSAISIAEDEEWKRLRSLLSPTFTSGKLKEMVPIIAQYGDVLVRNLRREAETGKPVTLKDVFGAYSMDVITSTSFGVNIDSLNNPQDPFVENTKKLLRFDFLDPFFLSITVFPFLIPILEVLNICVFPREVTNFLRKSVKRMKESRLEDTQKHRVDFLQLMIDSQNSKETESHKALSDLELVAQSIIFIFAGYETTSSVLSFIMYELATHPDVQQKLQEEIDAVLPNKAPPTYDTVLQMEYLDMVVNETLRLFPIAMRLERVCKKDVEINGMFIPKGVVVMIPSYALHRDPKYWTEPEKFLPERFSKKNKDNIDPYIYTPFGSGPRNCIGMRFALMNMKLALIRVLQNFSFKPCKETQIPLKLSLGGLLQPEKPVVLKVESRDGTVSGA
# Chain of Caspase-3 (Homo sapiens) (P42574 whole entry, looked up): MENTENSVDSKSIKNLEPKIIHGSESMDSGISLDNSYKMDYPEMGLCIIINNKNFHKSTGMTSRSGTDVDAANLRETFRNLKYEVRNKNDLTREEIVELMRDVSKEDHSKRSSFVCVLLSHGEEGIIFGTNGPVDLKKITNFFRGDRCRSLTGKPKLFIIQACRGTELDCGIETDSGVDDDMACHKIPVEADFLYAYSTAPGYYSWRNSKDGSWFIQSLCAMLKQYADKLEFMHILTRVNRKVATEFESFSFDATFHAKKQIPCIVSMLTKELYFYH
# Chain of Cytochrome P450 2C19 (Homo sapiens) (P33261 whole entry, looked up): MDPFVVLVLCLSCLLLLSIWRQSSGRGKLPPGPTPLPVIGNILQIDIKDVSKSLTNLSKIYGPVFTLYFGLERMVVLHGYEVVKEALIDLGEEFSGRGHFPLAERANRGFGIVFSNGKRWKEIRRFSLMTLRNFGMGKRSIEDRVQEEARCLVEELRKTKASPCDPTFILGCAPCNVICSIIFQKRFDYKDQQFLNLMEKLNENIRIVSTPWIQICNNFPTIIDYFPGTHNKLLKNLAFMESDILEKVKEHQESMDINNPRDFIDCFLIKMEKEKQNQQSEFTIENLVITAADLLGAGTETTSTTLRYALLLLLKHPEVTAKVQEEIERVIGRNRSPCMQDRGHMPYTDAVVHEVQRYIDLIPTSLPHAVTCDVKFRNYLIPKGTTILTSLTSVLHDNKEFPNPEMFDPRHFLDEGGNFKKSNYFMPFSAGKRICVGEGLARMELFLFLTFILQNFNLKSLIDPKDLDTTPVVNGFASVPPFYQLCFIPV
# Chain of Apoptosis regulator Bcl-2 (Homo sapiens) (P10415 whole entry, looked up): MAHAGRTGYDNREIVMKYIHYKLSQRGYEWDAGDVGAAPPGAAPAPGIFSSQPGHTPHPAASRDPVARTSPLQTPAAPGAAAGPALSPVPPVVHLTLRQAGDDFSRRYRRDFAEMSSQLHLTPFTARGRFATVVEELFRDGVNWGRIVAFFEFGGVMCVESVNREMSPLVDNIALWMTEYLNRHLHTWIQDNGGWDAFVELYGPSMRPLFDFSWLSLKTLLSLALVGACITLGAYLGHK
compound,measurement,setting,value
CCCC(=O)OCCC(C)C,outcome,[1],inactive
same,outcome,[2],inactive
same,outcome,[3],inactive
same,outcome,[4],inactive
same,outcome,[5],inactive
same,outcome,[6],inactive
same,outcome,[7],inactive
same,outcome,[8],inactive
same,AC50,[9],50 µM (active)
same,outcome,[10],inactive
same,outcome,[11],inactive
same,outcome,[12],inactive
same,outcome,[13],inactive
same,outcome,[14],inactive
same,outcome,[15],inactive
same,outcome,[16],inactive
same,outcome,[17],inactive
same,outcome,[18],inactive
same,outcome,[19],inactive
O=C=NCCCCCCN=C=O,outcome,[1],inactive
same,outcome,[2],inactive
same,outcome,[3],inactive
same,outcome,[4],inactive
same,outcome,[5],inactive
same,outcome,[6],inactive
same,outcome,[7],inactive
same,outcome,[8],inactive
same,outcome,[9],inactive
same,outcome,[10],inactive
same,outcome,[11],inactive
same,outcome,[20],inactive
same,outcome,[12],inactive
same,outcome,[13],inactive
same,outcome,[14],inactive
same,outcome,[15],inactive
same,outcome,[16],inactive
same,outcome,[17],inactive
same,outcome,[18],inactive
same,outcome,[19],inactive
CCCCCCCCOc1ccc(C(=O)c2ccccc2)c(O)c1,outcome,[1],inactive
same,outcome,[2],inactive
same,outcome,[3],inactive
same,outcome,[4],inactive
same,outcome,[5],inactive
same,outcome,[6],inactive
same,outcome,[7],inactive
same,outcome,[8],inactive
same,AC50,[9],50 µM (active)
same,outcome,[10],inactive
same,AC50,[11],50 µM (active)
same,outcome,[12],inactive
same,outcome,[13],inactive
same,outcome,[14],inactive
same,outcome,[15],inactive
same,outcome,[16],inactive
same,outcome,[17],inactive
same,outcome,[18],inactive
same,outcome,[19],inactive
CCCCOC(=O)c1ccc(O)cc1,outcome,[1],inactive
same,outcome,[3],inactive
same,outcome,[4],inactive
same,outcome,[5],inactive
same,outcome,[6],inactive
same,outcome,[7],inactive
same,outcome,[8],inactive
same,outcome,[9],inactive
same,outcome,[10],inactive
same,outcome,[11],inactive
same,outcome,[20],inactive
same,outcome,[12],inactive
same,outcome,[13],inactive
same,outcome,[14],inactive
same,outcome,[15],inactive
same,outcome,[16],inactive
same,outcome,[17],inactive
same,outcome,[18],inactive
CCN(Cc1cccc(S(=O)(=O)O)c1)c1ccc(C(=C2C=CC(=[N+](CC)Cc3cccc(S(=O)(=O)O)c3)C=C2)c2ccccc2S(=O)(=O)[O-])cc1,outcome,[1],inactive
same,outcome,[2],inactive
same,outcome,[3],inactive
same,outcome,[4],inactive
same,outcome,[5],inactive
same,outcome,[6],inactive
same,outcome,[7],inactive
same,outcome,[8],inactive
same,outcome,[9],inactive
same,outcome,[10],inactive
same,outcome,[11],inactive
same,outcome,[20],inactive
same,outcome,[12],inactive
same,outcome,[13],inactive
same,outcome,[14],inactive
same,outcome,[15],inactive
same,outcome,[16],inactive
same,outcome,[17],inactive
same,outcome,[18],inactive
same,outcome,[19],inactive
Cc1cccc2ccccc12,outcome,[1],inactive
same,outcome,[2],inactive
same,outcome,[3],inactive
same,outcome,[4],inactive
same,outcome,[5],inactive
same,outcome,[6],inactive
same,outcome,[7],inactive
same,outcome,[8],inactive
same,outcome,[9],inactive
same,outcome,[10],inactive
same,outcome,[11],inactive
same,outcome,[12],inactive
same,outcome,[13],inactive
same,outcome,[14],inactive
same,outcome,[15],inactive
same,outcome,[16],inactive
same,outcome,[17],inactive
same,outcome,[18],inactive
same,outcome,[19],inactive
